Source: PubChem BioAssay
Hits are enriched below; roughly 3.3% of the tested compounds scored in any of these assays.
DNA Pol III inh: DNA polymerase III holoenzyme inhibition; reconstituted DNA polymerase III holoenzyme replication, biochemical; Potency, µM (doses to about 57.1 µM), for the others: at the highest dose activity change, negative = inhibition; 71,000 compounds, 0.25% hits; AID 603; further: potency means the concentration at half of the fitted maximal effect; on the % scale 0 is the no-effect control and ±100 the full control effect
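Reconstituted *E. coli* holoenzyme (0.35 nM Pol III, 1 nM beta, 154 nM SSB, 2 nM primase) was preincubated with compound for 15 min at RT. Synthesis on 1.4 nM ssM13Gori ran 35 min, then was stopped with PicoGreen/EDTA and read as dsDNA fluorescence.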
TsaE inh: inhibitors of E. coli YjeE (TsaE); P0AF67; purified YjeE enzyme, qHTS inhibition assay; Potency, µM; 71,000 compounds, 0.05% hits; AID 605
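Fluorescence polarization of a BODIPY Texas Red–ADP probe (2 uM) bound to purified YjeE (10 uM) was read after 15 min room-temperature incubation with compounds. Loss of polarization marks inhibitors; ADP serves as titrated control.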
15-hLO inh: 15-hLO (ALOX15) enzyme inhibition; 74,000 compounds, 1.4% hits; Potency, µM (doses to about 57.1 µM), for the others: at the top dose activity change, negative = inhibition, actives largely listed as inhibitors; P16050; AID 887; purified 15hLO-1, xylenol orange hydroperoxide absorbance; further: potency means the concentration at half of the fitted maximal effect; on the % scale 0 is the no-effect control and ±100 the full control effect; nearly all actives have a fitted effect of over 55% in size
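Quantitative HTS in 25 mM Hepes pH 7.5 containing 0.01% Triton X-100: human 15hLO-1 at 40 nM, arachidonic acid at 50 uM, 6 min turnover. Product quantified via ferrous oxidation/xylenol orange, 573:405 nm absorbance ratio.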
Hsp90 Hop PPI: changes Hsp90-Hop TPR2A binding signal, up or down; AlphaScreen TPR2A-His6 binding biotin-Hsp90 C-terminal peptide; Potency, µM (highest dose often 57 µM), for inactives: top-dose activity change, negative = inhibition; 71,000 compounds, 0.44% hits; active means well fitted curve in either direction with a large enough effect; inconclusive means small, poorly fitted or top-dose-only effect, or another doubt; further: potency means the concentration at half of the fitted maximal effect; on the % scale 0 is the no-effect control and ±100 the full control effect
Tau fil binding: binds recombinant human tau filaments; P10636; recombinant tau filaments, thioflavin S fluorescence, 15 h; filaments grown with octadecylsulfate alongside compound; Potency, µM (series often up to 57.1 µM), inactives show top-dose activity change, negative = inhibition; 71,000 compounds, 2% hits; AID 596;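 further: potency means the concentration at half of the fitted maximal effect; on the % scale 0 is the no-effect control and ±100 the full control effect; actives lower thioflavin S fluorescence by blocking filaments or displacing dye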
Target sequence (P10636 whole entry, looked up): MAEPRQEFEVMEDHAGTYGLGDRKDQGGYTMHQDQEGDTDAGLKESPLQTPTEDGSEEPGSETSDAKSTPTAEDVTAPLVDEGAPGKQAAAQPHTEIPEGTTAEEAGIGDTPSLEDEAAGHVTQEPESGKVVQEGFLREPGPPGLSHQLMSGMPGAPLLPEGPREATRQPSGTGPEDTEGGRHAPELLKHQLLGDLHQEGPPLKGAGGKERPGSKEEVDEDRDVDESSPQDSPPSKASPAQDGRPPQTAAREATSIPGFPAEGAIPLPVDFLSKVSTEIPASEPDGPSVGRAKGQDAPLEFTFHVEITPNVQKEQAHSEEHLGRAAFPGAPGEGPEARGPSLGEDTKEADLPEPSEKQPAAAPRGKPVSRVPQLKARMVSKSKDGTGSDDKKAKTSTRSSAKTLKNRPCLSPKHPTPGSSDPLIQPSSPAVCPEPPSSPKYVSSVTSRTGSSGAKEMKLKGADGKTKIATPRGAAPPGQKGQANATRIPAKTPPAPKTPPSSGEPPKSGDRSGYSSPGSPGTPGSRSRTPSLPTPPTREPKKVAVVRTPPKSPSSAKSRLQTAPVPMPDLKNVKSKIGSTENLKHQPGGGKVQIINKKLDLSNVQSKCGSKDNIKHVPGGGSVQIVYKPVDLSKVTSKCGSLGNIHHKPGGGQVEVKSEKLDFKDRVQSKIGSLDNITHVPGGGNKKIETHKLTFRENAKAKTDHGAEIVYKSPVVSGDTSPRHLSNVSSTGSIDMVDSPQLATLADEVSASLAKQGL
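Assay mix: 1 uM His-tagged tau, 30 uM sodium octadecylsulfate, thioflavine S dye in HEPES/NaCl/DTT buffer. Compound is added prior to the inducer. Fluorescence after 15 h at 37 C.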
Starred values were filed as active, the others as inactive; i = inactive; u = inconclusive; x = no result shown; ! = a repeat was not active; [ ] = another dose, or the depositor's remark. Unless noted, the call rests on the fitted dose curve; in most records, active means well fitted curve in the direction sought with a large enough effect; inconclusive means small, poorly fitted or top-dose-only effect, or another doubt; inactive means no such curve, though single readings can be large; an effect the other way counts as inactive or inconclusive.

SMILES	DNA Pol III inh	TsaE inh	15-hLO inh	Hsp90 Hop PPI	Tau fil binding
Cc1cc(NC(=O)Nc2ccc(N(C)C)cc2)c2cc(F)cc(F)c2n1	0.3%	i	-4.0%[25.6 µM]	7.94µM*	31.6µM*
C/C=C\C1=C(CO)C(=O)C2O[C@]2(CC=C(C)C)C1=O (stereo partly drawn)	x	x	-12.4%[11.4 µM]	x	x
CCN1C(=S)SC(=O)C1=C1C=C(C)OC(C)=C1	-0.3%	i	-6.0%	-18.3%	3.16µM*
COc1ccc(-c2cnnc(CCCn3ccnc3-c3ccccc3)n2)cc1	x	x	3.3%[11.4 µM]	x	x
CCOC(=O)C1=C(C)N=c2s/c(=C/c3ccco3)c(=O)n2C1c1cccc(OC)c1 (stereo not drawn)	2.4%	i	15.8µM*	-26.6%	3.16µM*
NC(N)=NCCCC(=O)O	-9.1%[11.4 µM]	i	1.5%[11.4 µM]	-6.4%[11 µM]	11.0%[11.4 µM]
O=C(NCCN1CCOCC1)c1cccc(Cl)c1	-5.2%	i	-4.5%	-2.7%	6.5%
CCCCCCn1c(-c2ccco2)nc2oc3cc(OC)ccc3c(=O)c2c1=O	6.8%	u	-25.8%	-2.4%	3.16µM*
COc1ccc(CNc2ncnc3ccc(-c4ccc(N(C)C)cc4)cc23)c(OC)c1	-5.0%	i	u	u	2.51µM*
CC(C)Cn1c2nc3ccccc3nc2c2c(=O)n(CCN3CCOCC3)cnc21	-1.9%	i	u	-5.3%	25.1µM*
O=C1OC2(c3cc(Br)c(O)c(Br)c3Oc3c2cc(Br)c(O)c3Br)c2c(Cl)c(Cl)c(Cl)c(Cl)c21	78.0%	39.8µM*	-25.0%	u	0.126µM*
COc1ccc2[nH]cc(CCNc3cc(-c4ccccc4C(F)(F)F)ncn3)c2c1	-3.9%	i	15.8µM*	-21.1%	-10.0%
CC(=O)Oc1cc(OC(C)=O)c2c(=O)cc(-c3ccc(OC(C)=O)c(OC(C)=O)c3)oc2c1	-10.7%	i	-13.6%[25.6 µM]	-3.0%	u
Cc1csc(-c2coc3cc(O)cc(C)c3c2=O)n1	-7.4%	i	15.8µM*	-3.2%	10.1%
CO[C@H]1COC(=O)[C@@H](C)COC(=O)[C@@H](COCc2ccccc2)NC(=O)C/C=C\[C@H]1C	x	x	6.7%[11.4 µM]	x	x
CCCCn1c2nc3ccccc3nc2c2c(=O)n(CCC(C)C)cnc21	2.9%	i	-1.4%	-2.3%	-8.8%
CN(c1cccc(NC(=O)Nc2cccc(Cl)c2)c1)S(C)(=O)=O	-1.5%	i	-8.4%	0.9%	6.0%
O=C(NCc1ccco1)c1cc2ccccc2o1	-7.0%	i	20µM*	-14.7%	8.0%
Cc1ccc2c(c1)N(CC(=O)NCCN1CCOCC1)C(=O)CO2	-9.1%	i	-0.4%	0.7%	-1.0%
Cc1cc(N2CCCCC2)n2ncc(-c3ccc(Cl)cc3)c2n1	2.0%	i	-1.5%	25.1µM*	-9.8%
CN(C)c1ccc(NC(=O)Nc2cccc(Cl)c2)cc1	0.7%	i	-13.9%	-29.0%	5.01µM*
COC(=O)c1cc(NCc2c(F)cccc2Cl)ccc1N1CCOCC1	-8.4%	i	15.8µM*	0.4%	u
CC(NC(=O)c1cc(-c2ccc(O)cc2)on1)c1ccccc1 (stereo not drawn)	-6.6%	i	-10.3%	-1.6%	-17.6%
CC(=O)OCC1OC(C#CC2=CCCCC2)C=CC1OC(C)=O (stereo not drawn)	x	x	-1.9%[11.4 µM]	x	x
CCc1ccc(CNc2ccc(N3CCN(C(C)=O)CC3)cc2)cc1	5.2%	i	15.8µM*	u	12.6µM*
SMILES	DNA Pol III inh	TsaE inh	15-hLO inh	Hsp90 Hop PPI	Tau fil binding
CCOC(=O)c1oc2ccc(Br)cc2c1NC(=O)CN1CCN(C)CC1	-3.3%	i	12.9%	-6.1%	35.0%
CCCn1nc(NC(=O)c2cccs2)c2cc3cc(OC)ccc3nc21	0.6%	i	u	u	94.5%
CCN1C(=S)SC(=O)C1=C1C=C(C)N(Cc2ccco2)C(C)=C1	-4.1%	i	-10.6%	-18.2%	58.7%
CCN1C(=O)[C@H]2[C@H]3[C@H](O)[C@H](O)C/C(=N/OCC(C)C)[C@@H]3CC[C@@H]2C1=O	x	x	-0.9%[11.4 µM]	x	x
O=C(O)CCC(=O)c1ccc(-c2ccccc2)cc1	-6.6%[25.6 µM]	i	2.7%	2.4%[26 µM]	-1.6%[25.6 µM]
COc1ccccc1-c1nc(NCc2ccccc2)c2ccccc2n1	-11.8%	i	-1.8%	-4.7%	3.98µM*
COc1cc(OC)cc(C(=O)NCCN2CCOCC2)c1	-1.2%	i	10µM*	-3.7%	-4.8%
Cc1ccc(C(=O)O[C@@H](C(=O)O)[C@@H](OC(=O)c2ccc(C)cc2)C(=O)O)cc1 (tested in a mixture with another compound)	-2.8%	i	17.6%	-7.5%	7.0%
O=C(C[N+]12CN3CN(CN(C3)C1)C2)c1ccc(-c2ccccc2)cc1	-7.7%[11.4 µM]	i	23.9%[11.4 µM]	-2.4%[11 µM]	3.16µM*
CCOC(=O)c1c(C)[nH]c2ccc3c(c12)CN1CCc2cc(OC)ccc2[C@@H]1O3	-6.4%	i	-0.5%[25.6 µM]	-18.0%	2.51µM*
NC[C@H](O)C1CCCCCCC1	-5.3%	i	3.5%	2.0%	3.4%
O=c1c(-c2ccc(Cl)cc2)nc2cnc(Oc3ccccc3)nc2n1C1CC1	-3.2%	i	-10.4%	0.5%	12.6µM*
COc1ccc2nc(N3CCC(C)CC3)c(C#N)cc2c1	-7.9%	i	-19.8%	25.1µM*	248.8%
Nc1ccc(S(=O)(=O)O)cc1	-8.1%	i	-6.4%	-4.1%	13.6%
Cc1cc(C)n(-c2ccc(C(=O)OCC(=O)c3ccc(Br)s3)cc2)n1	-0.5%	i	-10.1%	-1.7%	12.6µM*
CCNc1ncc2ncc(=O)n(Cc3ccc(F)cc3)c2n1	-6.3%	i	-10.3%	4.7%	-0.8%
Cn1c(CSCc2ccc(F)cc2)nnc1SCC(=O)Nc1nccs1	-3.2%	i	-2.6%	-7.2%	9.3%
Oc1ccc(Nc2nc(N3CCCC3)c3ccccc3n2)cc1	31.6µM*	i	u	-22.1%	132.2%
CCOC(=O)C1=C(N)n2c(s/c(=C/c3ccco3)c2=O)=C(C(=O)OC)C1c1ccco1 (stereo not drawn)	-4.8%	i	-28.1%	-18.0%	3.16µM*
c1ccc2c(c1)-c1cccc3c1c-2cc1ccccc13	9.9%	i	5.2%	5.01µM*	24.5%
Cc1cc(N2CCC(C)CC2)n2ncc(-c3ccccc3)c2n1	3.4%	i	0.8%	u	-16.7%
Nc1ccc(N=Nc2ccc(-c3ccc(O)cc3)cc2)c2ccc(S(=O)(=O)O)cc12	-9.0%[11.4 µM]	i	-27.9%[11.4 µM]	u	2.51µM*
Oc1c(Cl)cc(Cl)cc1Sc1cc(Cl)cc(Cl)c1O	-9.3%	i	15.8µM*	-0.9%	u
COc1ccc(OC)c(S(=O)(=O)Nc2ccc(O)c3ccccc23)c1	-2.5%	i	25.1µM*	-11.5%	25.1µM*
COc1ccc2c(c1)N(CC[C@H]1CCCCN1C)c1ccccc1S2	-9.2%[11.4 µM]	i	6.7%[11.4 µM]	-8.4%[11 µM]	2.51µM*
Cc1nc(NCc2ccccc2)c2nc(-c3ccccc3)n(CCN3CCCC3)c2n1	-2.2%	i	4.1%	-4.6%	20.6%
O=c1cnc2cnc(Oc3cccc(Cl)c3)nc2n1CCc1ccccc1	-5.7%	i	-11.2%	-10.9%	25.1µM*
COc1cccc(-c2nc(NC3CC3)c3ccccc3n2)c1	-6.3%	i	25.1µM*	u	55.7%
O=c1c(-c2cccs2)nc2cnc(Oc3ccccc3)nc2n1C1CC1	20.3%	i	-26.8%	20µM*	43.4%
